# Test results from PubChem BioAssay (Tox21).
# “And” between values parts separate entries of the source, which are not always exact repeats. Equal entries are not always repeated. Results filed as inconclusive are left out. The source made the active and inactive calls. Calls come from the whole dose curve; as a rule, active = well fitted cell-killing curve with a large enough effect in the repeat runs; inconclusive = weak or mixed curves, or effect the other way; inactive = no such curve, though single readings can be large or run the other way.
# Assay: qHTS assay to identify small molecule antagonists of the progesterone receptor (PR) signaling pathway - cell viability counter screen (AID 1346798); note: nearly all actives have a fitted effect of over 50% in size
# Conditions: PR-UAS-bla HEK293T viability, CellTiter-Glo luminescence, 16 h; series mostly up to 92.4 µM; activity change, negative = cytotoxicity: at the top concentration
# Excerpt: National Center for Advancing Translational Sciences [NCATS]
# NIH Chemical Genomics Center [NCGC]
# U.S. Environmental Protection Agency [EPA]
# National Institutes of Environmental Health Sciences [NIEHS]
# National Toxicology Program [NTP]
# U.S. Food and Drug Administration [FDA]
# Progesterone receptor (PR), a nuclear hormone receptor, plays an important role in development, metabolic homeostasis and reproduction. It is activated by the steroid hormone progesterone. Endocrine disrupting chemicals (EDCs) and their interactions with steroid hormone receptors like PR causes disruption of normal endocrine function. To identify the compounds that inhibit PR signaling, a PR-UAS-bla GripTite cell line i.e. PR-UAS-bla HEK293T (Invitrogen, Carlsbad, CA, USA) containing a beta-lactamase reporter gene under the control of an UAS response element was used to screen Tox21 10K compound library. The cytotoxicity of the Tox21 compound library against the PR-bla cell line was tested in parallel by measuring the cell viability using CellTiter-Glo assay in the same wells.
# Tox21 Assay Protocol Summary:
# PR-UAS-bla HEK293T cells were dispensed at 3,000 cells/4 uL of assay medium containing 2% charcoal stripped FBS per well into black wall/clear-bottom 1536-well plates using a Multidrop Combi (ThermoFisher Scientific, Waltham, MA) dispenser. After the assay plates were incubated at a 37C and 5% CO2 for 4 hr, 23 nL of compounds dissolved in DMSO, positive controls or DMSO only was transferred to the assay plate by a Pintool station (Kalypsys, San Diego, CA), followed by addition of 1 uL of R5020 in assay medium using a Flying Reagent Dispenser (FRD, Aurora Discovery, San Diego, CA). The plates were incubated at 37C and 5% CO2 for 16 hr. Then 1 uL of LiveBLAzer B/G FRET substrate was added using a Flying Reagent Dispenser, the plates were incubated at room temperature for 2 hours, and fluorescence intensity was measured by an Envision plate reader (PerkinElmer, Shelton, CT). For cell viability readout that measures cytotoxicity, 4 uL/well of CellTiter-Glo reagent was added into the assay plates using a FRD. After 30 min incubation at room temperature, the luminescence intensity in the plates was measured using a ViewLux (PerkinElmer) plate reader.
# % is set by controls: 0 for no effect and ±100 for the full control effect; potency is the fitted concentration of half-maximal effect.
Compound,"activity change, negative = cytotoxicity",Potency
CC(Cl)CCl (stereo not given),7.43% (inactive),
O=[N+]([O-])C(Br)Br,-4.31% (inactive),
Cc1ccc(C)c2ccccc12,0.0514% (inactive),
CCOP(=S)(OCC)SC(CCl)N1C(=O)c2ccccc2C1=O (stereo not given),22.5% (inactive),
O=[N+]([O-])[O-].[Tl+],10.4% (inactive),
COc1c2c(cc3c1OCO3)CCN(C)C2,-8.14% [at 42.5 µM] (inactive),
CC(=O)[O-].CC(=O)[O-].O.O.O.[Pb+2],-7.35% (inactive),
CCN(CC)C(=O)N[C@@H]1C=C2c3cccc4[nH]cc(c34)C[C@@H]2N(C)C1,8.41% [at 42.5 µM] (inactive),
COP(=O)(OC)Oc1ccc([N+](=O)[O-])cc1,-11.8% (inactive),
O=[N+]([O-])c1ccccc1-c1ccccc1,-0.411% (inactive),
Cc1nn(-c2cc(NS(C)(=O)=O)c(Cl)cc2Cl)c(=O)n1C(F)F,-7.94% (inactive),
O=C(O)[C@H](O)[C@@H](O)C(=O)O,1.79% (inactive),
CCCCN(CCCC)C(=S)S,0.315% (inactive),
O=c1[nH]c2cc(Cl)ccc2n1C1CCNCC1,-19.6% [at 42.5 µM] (inactive),
CN=C=O,-13.2% (inactive),
COP(=S)(NC(C)C)Oc1ccc(C)cc1[N+](=O)[O-] (stereo not given),21.6% (inactive),
CC(=O)[O-].CC(=O)[O-].CC(=O)[O-].[Cr+3],-9.37% (inactive),
O=C(Nc1ccc(F)cc1F)c1cccnc1Oc1cccc(C(F)(F)F)c1,-5.29% (inactive),
CCCCn1cc[n+](C)c1 (tested in a mixture with another compound),2.73% (inactive),
O=C(N[C@@H]1N=C(c2ccccc2F)c2cccc3c2N(CC3)C1=O)c1cc2ccccc2[nH]1,2.19% [at 42.5 µM] (inactive),

Compound,"activity change, negative = cytotoxicity",Potency
C=CCOC(=O)c1ccccc1N,-27.8% (inactive),
O=C1C(Cl)=C(Cl)C(=O)C(Cl)=C1Cl,,inactive
CC1CCCC1,15.5% (inactive),
Oc1cc(Cl)c(Cl)c(Cl)c1Cl,-23.7% (inactive),
COC(=O)C(C)N(C(=O)c1ccco1)c1c(C)cccc1C (stereo not given),-17.3% (inactive),
Cc1cc2c3c(c1)C(c1ccccc1)=N[C@@H](NC(=O)c1ccncc1)C(=O)N3CC2,8.74% (inactive),
COP(=S)(OC)Oc1ccc([N+](=O)[O-])c(C)c1,33.6% (inactive),
CC(C)N(C(=O)CCl)c1ccccc1,,61.1 µM (active) and 48.6 µM (active)
C[C@]12Cc3cn[nH]c3C[C@@H]1CC[C@@H]1[C@@H]2CC[C@@]2(C)[C@H]1CC[C@]2(C)O,,18.8 µM (active)
Clc1c(Cl)c(Cl)c(Cl)c(Cl)c1Cl,-0.673% [at 8.39 µM] (inactive),
C[C@]12C/C(=C/O)C(=O)C[C@@H]1CC[C@@H]1[C@@H]2CC[C@@]2(C)[C@H]1CC[C@]2(C)O,,69.2 µM (active)
CCC(OC(C)=O)C(CC(C)NC)(c1ccccc1)c1ccccc1 (stereo not given),,54.9 µM (active)
Cc1cccc(Cc2cnc[nH]2)c1C,1.99% [at 42.5 µM] (inactive),
[Cl-].[Cl-].[Cl-].[Yb+3],-6.49% (inactive),
CC(C)NCC(O)c1ccccc1Cl (stereo not given),-17.3% [at 42.5 µM] (inactive),
N#Cc1ccc(N(CC(N)=O)CC(F)(F)F)cc1C(F)(F)F,6.65% (inactive),
CC(O)C(=O)[O][Hg][c]1ccccc1 (stereo not given),,4.86 µM (active)
CC(=O)[O-].CC(=O)[O-].O.O.[Zn+2],-17% (inactive),
CC[C@H](C)[C@H]1O[C@]2(C=C[C@@H]1C)C[C@@H]1C[C@@H](C/C=C(\C)[C@@H](O[C@H]3C[C@H](OC)[C@@H](O[C@H]4C[C@H](OC)[C@@H](NC)[C@H](C)O4)[C@H](C)O3)[C@@H](C)/C=C/C=C3\CO[C@@H]4[C@H](O)C(C)=C[C@@H](C(=O)O1)[C@]34O)O2,,24.3 µM (active)
O=[N+]([O-])c1ccc(CCl)cc1,2.16% (inactive),
